# Screening results deposited in PubChem BioAssay by National Center for Advancing Translational Sciences (NCATS).
# AMA1 RON2 block – disrupts binding of P. falciparum AMA1 to RON2; AlphaScreen AMA1-biotinylated RON2 peptide binding; 360,000 compounds, 0.2% hits; Potency, µM (highest dose often 58.2 µM), for inactives: at the highest dose activity change, negative = inhibition, hits mostly inhibitors; AID 720542;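 further: potency means the concentration at half of the fitted maximal effect; 0% = vehicle wells and -100% = peptide control; nearly all actives have a fitted effect of over 45% in size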
#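 AMA1 (3D7) with his tag at 25 nM final met compounds first, then biotinylated RON2 peptide at 25 nM; detection used donor plus acceptor beads, 10 µg/mL apiece, read by AlphaScreen after 30 min at room temperature.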
# Cycloheximide cs – counter-screen hit for Shiga toxin inhibitors, cycloheximide | cell reporter, cycloheximide protein synthesis inhibition counterscreen | max response, % | 300,000 compounds, 12% hits; in the data active means max response mostly above about 13%, no sharp cut-off; inactive means mostly below about 14%; further: read at 38.3 µM for the half of the compounds with a filed dose; 0% is about no effect
# Shiga toxin inh – Shiga toxin inhibition; Vero cells, Shiga toxin protein synthesis inhibition reporter; 290,000 compounds, 9.2% hits; inhibition, % at 38.7 µM; in the data active means inhibition mostly above about 28%, no sharp cut-off; inactive means mostly below about 43%; further: 0% is about no effect
# HCV inh – HCV inhibition. 340,000 compounds, 3.4% hits. Huh7.5.1 HCVcc-Cre infection, luciferase reporter, 44 h. Potency, µM (highest dose often 41.8 µM), for the others: top-dose activity change, negative = inhibition, hits mostly inhibitors; further: potency means the concentration at half of the fitted maximal effect; on the % scale 0 is the no-effect control and ±100 the full control effect
#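 After 44 h co-culture of compound, cells and HCVcc-Cre (~0.5 moi), substrate is added for 15 min at room temperature and luciferase measured over 15 sec. Cells were seeded at 1,000/well and pre-cultured 4 h.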
# Pf growth 96h – P. falciparum growth inhibition at 96 hour, primary screen for plastid delayed-death inhibitors | 320,000 compounds, 6.9% hits | Potency, µM (series often up to 28.7 µM), for the others: at the highest dose activity change, negative = inhibition, usual class: inhibitors | P. falciparum luciferase reporter growth, 96 h | AID 504834; further: potency means the concentration at half of the fitted maximal effect; on the % scale 0 is the no-effect control and ±100 the full control effect
#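 96 h incubation, 37 C, 5% CO2, of luciferase-reporter P. falciparum-infected RBCs (2% hematocrit, 0.05% parasitemia final) with test compounds; endpoint luminescence.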
# Pf growth 48h – P. falciparum growth inhibition at 48 hours (one generation); AID 504832; Potency, µM (highest dose often 28.7 µM), without a hit: at the highest dose activity change, negative = inhibition, usual class: inhibitors; 310,000 compounds, 5.9% hits; P. falciparum luciferase growth in erythrocytes, 48 h; further: potency means the concentration at half of the fitted maximal effect; on the % scale 0 is the no-effect control and ±100 the full control effect
#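 Parasite viability was followed by luminescence of a genomically integrated firefly luciferase. Cultures held 0.1% parasitemia at 2% hematocrit (final), incubated under 5% CO2 at 37 C.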
# An asterisk follows results filed as active; i = inactive; u = inconclusive; x = no result given. Only some compounds are listed: those with a hit (about 21% of all), similar ones and a draw of the others. Unless noted, the call rests on the fitted dose curve; in most records, active means well fitted curve in the direction sought with a large enough effect; inconclusive means small, poorly fitted or top-dose-only effect, or another doubt; inactive means no such curve, though single readings can be large; an effect the other way counts as inactive or inconclusive.
SMILES,AMA1 RON2 block,Cycloheximide cs,Shiga toxin inh,HCV inh,Pf growth 96h,Pf growth 48h
Cc1ccc(C(=O)O)cc1NC(=O)CCc1c(C)noc1C,4%,x,x,x,x,x
CCN(CC)c1ccc(/C=C(\C#N)C(=O)c2ccc(Br)cc2)cc1,17%,20*,-3,10%,9%,0%
Cc1ccc(NC(=O)c2cccc3c2C(=O)N(C2CCCCC2)C3)cc1,-6%,-1,-11,-20%,12µM*,5%
CCS(=O)(=O)N1Cc2ccccc2CC1C(=O)Nc1nc(C)cs1 (centres undefined),-9%,43*,85*,19%,306%,i
O=c1cc(-c2ccc3c(c2)OCCO3)oc2ccc(Cl)cc12,1%,47*,76*,3%,325%,241%
CN(C)CCN(C(=O)c1ccc(S(=O)(=O)N(C)c2ccccc2)cc1)c1nc2ccc(Cl)cc2s1,13%,34*,64*,u,u,-30%
Cc1cccc(NC(=O)Nc2ccccc2[N+](=O)[O-])n1,-5%,24*,14,11%,-7%,50%
O=C(Oc1ccc2ccc(=O)oc2c1)c1ccccc1,3%,0,-4,9%,9.3µM*,10%
O=C(CSc1ccccc1F)Nc1ccc2c(c1)OCO2,-7%,x,x,-17%,x,x
COc1ccc(-c2noc(CNS(=O)(=O)c3ccccc3)n2)cc1,14%,17*,41,0%,73%,30%
CCc1ccc(Nc2nnc(SCC(=O)Nc3ccc(C(=O)O)cc3)s2)cc1,-10%,-3,-6,20%,196%,4.7µM*
O=C(CCc1nc2ccccc2[nH]c1=O)OCc1ccc(S(=O)(=O)N2CCOCC2)cc1,-4%,-3,-3,10%,-42%,u
O=[N+]([O-])c1ccc(-c2c[nH]c(=S)[nH]2)cc1,67%,15,18,20%,3%,0%
CC(=O)c1ccc(NC(=O)C2CCCC2)cc1,0%,9.4*,1,7%,45%,22%
C=CCn1c(CSc2ccccc2[N+](=O)[O-])n[nH]c1=S,84%,13,34,7%,4%,x
COc1ccc(C)cc1NC(=O)NNC(=O)c1cc2ccccc2cc1O,129%,12,1,-24%,-1%,u
OCCCCNCc1ccc(OCc2ccc(Cl)cc2Cl)cc1,0%,-8,-19,6.3µM*,15µM*,13µM*
O=C(O)C1(Cc2nc3ccccc3[nH]2)CCCC1,8%,-4,-13,0%,29%,32%
COc1ccc(OC)c(NC(=O)Nc2nnc([C@@H]3O[C@H](CO)[C@@H](O)[C@H]3O)s2)c1,9%,x,x,x,x,x
Cc1ccc(/C=C/C(=O)N2CCN(Cc3ccccc3)CC2)o1,5%,16,-37,18%,402%,0%
COc1ccc(C(=O)NCCCCc2ccccc2)cc1,5%,x,x,-19%,x,x
CCc1nnc(NC(=O)CSc2nc3ccccc3s2)s1,4%,3,-8,13%,x,11%
COc1cccc(NC(=O)c2ccc3c(c2)OCO3)c1,12%,32*,63*,0%,9.3µM*,223%
Cc1ccc(C)c(Cn2nnc3c(=O)[nH]c(C4CCN(C(=O)c5cccs5)CC4)nc32)c1,-7%,-4,3,-8%,-23%,x
CCN1C(=O)[C@H]2[C@@H](c3ccc(OC)cc3)N[C@]3(CCCN(CC4CCCCC4)C3=O)[C@H]2C1=O,9%,x,x,x,x,x
C/C(=C\c1cccc(Cl)c1Cl)C(=O)c1c(C)cc(C)[nH]c1=O,0%,-3,-16,-9%,19µM*,0%
O=C(c1ccc2ncsc2c1)N1CCN(c2ccccc2Cl)CC1,0%,20*,105*,7%,28%,32%
Cc1noc(C)c1NC(=O)N(C)C[C@H]1Oc2c(NC(=O)Nc3ccc4c(c3)OCO4)cccc2C(=O)N([C@H](C)CO)C[C@@H]1C,1%,x,x,-13%,x,x
COc1ccc(OC)c(N(CC(=O)NCCc2ccc(OC)c(OC)c2)S(=O)(=O)c2ccccc2)c1,-1%,-2,-7,-6%,26%,u
CN(C)/C=C/C(=O)c1ccc(Br)cc1,17%,26*,61*,7%,0%,27%
